Molecules are shown by their SMILES. Like-named read-outs stand apart in the source and are kept apart here. Among all 13,000 compounds or so, about 3,200 (25%) showed an effect of 50% or more. This is one part of the list.

The values that follow come from article PMC4552634, “A New Set of Chemical Starting Points with Plasmodium falciparum Transmission-Blocking Potential for Antimalarial Drug Discovery” (PLoS ONE, 2015).

In this assay the test system is P. falciparum stage V gametocytes. The arrangement: BacTiter-Glo ATP luminescence viability of purified stage V gametocytes in 384-well plates, per cent inhibition versus DMSO. The settings on record: 48 h, 5 µM, inhibitor.

By % Inhibition is commonly meant the relative decrease from the control value, in per cent. Regarding `Clc1ccc(Cc2nc3ccccc3[nH]2)cc1Cl` [TCMDC-125878], the “% Inhibition” value is reported as -7.507%. The same measure, in the same setting: the same measure for `Cc1cc(C)cc(OCC(O)CN(Cc2cc(Cl)cc(Cl)c2)C(=O)Nc2ccccc2Cl)c1` (centres unmarked) [TCMDC-141476]: 13.96%; for `Cc1cc(N)ncc1-c1ccc(NC(=O)Nc2cc(C(F)(F)F)ccc2F)cc1` [TCMDC-133438]: 25.29%; for `Cc1cc(C2CCN(CCCCNC(=O)c3ccc(NC(=O)c4ccc(Cl)cc4)cc3)CC2)c(C)cc1OCc1nccn1C` [TCMDC-138326]: 1.081%. On the same count and under the same terms, the same measure for `COc1ccc(CNCc2ccc(-c3ccc(-c4nc5cccc(C)c5[nH]4)cc3)cc2)cc1.O=C(O)C(F)(F)F` [TCMDC-132720]: -4.275%. As to `O=C(/C=C/c1cccc2ccccc12)NC1CCC(CN2CCC(c3c[nH]c4ccccc34)CC2)CC1` (centres unmarked) [TCMDC-139721], under “% Inhibition”, the “% Inhibition” value is on record as -23.68%. For `CN1CCc2ccc(NC(=O)Nc3cccc([N+](=O)[O-])c3)cc2C1` [TCMDC-139120], the “% Inhibition” value is given as -5.165%. Take `CC(=O)N(Cc1ccccc1-c1cccc(CNCc2ccc3c(c2)OCO3)c1)C1CCN(Cc2ccccc2)CC1` [TCMDC-140526]: the “% Inhibition” value worked out at 86.49%.

In the case of `CC(C)(C)c1ccc(N2C(N)=NC(N)=NC2(C)C)cc1` [TCMDC-137713], the “% Inhibition” value was 2.693%. Regarding `Oc1c(CN2CCC(Cc3ccccc3)CC2)cc(Cl)c2cccnc12` [TCMDC-124594], the “% Inhibition” value turned out to be 97.81%. Still for that read-out and setting: the same measure for `O=c1[nH]c2ccc(Nc3nccc(NCCc4ccccc4)n3)cc2[nH]1` [TCMDC-136805]: -64.58%.

For `Cc1cc(=O)c(-c2ccc(Oc3cccc(OC(F)(F)F)c3)cc2)c(C)[nH]1` [TCMDC-137266], the “% Inhibition” value was 80.76%.

With `O=C(Nc1ccc(CN2CCOCC2)cc1)c1ccc(-c2cc(Cl)ccc2Cl)o1` [TCMDC-125390], the “% Inhibition” value was found to be -41.52%. Still for that read-out and setting: the same measure for `CC1(C)N=C(N)N=C(N)N1c1ccc(I)cc1` [TCMDC-124271]: 5.763%; for `CCCc1cc(NC2CCN(C)CC2)nc(Nc2cccc(OC)c2)n1` [TCMDC-134001]: 21.8%; for `FC(F)(F)c1ccc2nc(-c3ccc(-c4ccc(CN5CCN(c6ccncc6)CC5)cc4)cc3)[nH]c2c1` [TCMDC-132915]: -1.262%.

On to `Oc1cccc(Nc2nc(NCc3ccccc3)c3ccccc3n2)c1` [TCMDC-125640], for which the “% Inhibition” value was 36.33%.

Consider `COc1ccccc1CCCN1C(=O)C(c2ccccc2)(c2ccccc2)N=C1N` [TCMDC-136504], for which the “% Inhibition” value is -6.463%. Same read-out and setting: for `CCCCOc1c(CCNCCCCNCCc2cc(OC)c3ccccc3c2OCCCC)cc(OC)c2ccccc12` [TCMDC-137848] the value was 124.7%; for `Cc1ccc(Nc2nc(C)cc(NCc3ccc(-n4ccnc4)cc3)n2)cc1` [TCMDC-133454], 13.72%. Same read-out and setting: for `Cc1ccc(CNC(=O)[C@H](CCCN)Nc2cc(C)nc(NCC3CCCCC3)n2)cc1` [TCMDC-134923] the value was 95.63%; for `CCOc1c(Cl)cc(Cl)cc1CNCCCNc1nc2ccccc2[nH]1` [TCMDC-140104], 21.3%; for `COc1cc2c(OC)cccc2cc1CNCCCCCCNCc1cc2cccc(OC)c2cc1OC` [TCMDC-137945], 1.634%. Take `NC(N)=NC(=O)Nc1cc(F)c(Cl)c(Cl)c1` [TCMDC-137462]: the “% Inhibition” value was 6.486%.

`O=C(/C=C/c1cccc2ccccc12)NC1CCC(CN2CCC(c3c[nH]c4ccccc34)CC2)CC1` (centres unmarked) [TCMDC-139706]: the “% Inhibition” value (% Inhibition) was -11.81%. For the compound `O=C(NCCOc1ccccc1)[C@H](Cc1ccccc1)Nc1ccnc(NCC2CCCCC2)n1` [TCMDC-134710], the “% Inhibition” value is listed as 2.198%. The same measure, in the same setting: for `CC1CN(Cc2csc(Nc3ccccc3)n2)CC(C)O1` (centres unmarked) [TCMDC-125078] the value was 46.05%; for `C=CCOc1ccccc1CNCC(O)c1cccc(C(F)(F)F)c1` (centres unmarked) [TCMDC-140394], 31.37%; for `Nc1ncc(-c2cc3ccccc3o2)c(N)n1` [TCMDC-137177], 18.48%. The same measure, in the same setting: the same measure for `CS(=O)(=O)N1CC2(CCN(CCC(NC(=S)Nc3ccccc3)c3ccc(Cl)c(Cl)c3)CC2)c2ccccc21` (stereo not drawn) [TCMDC-141770]: 57.16%; for `FC(F)(F)c1ccc2nc(-c3cccc(-c4ccc(CNCc5ccccc5)cc4)c3)[nH]c2c1` [TCMDC-132712]: -50.86%.

Consider `CC(C)(C)C(Cn1ccnc1)NCc1cn[nH]c1-c1ccc(-c2ccccc2)cc1` (centres unmarked) [TCMDC-124639], for which the “% Inhibition” value is recorded as 18.54%. On the same count and under the same terms, for `Cc1nc(N)nc(N)c1-c1ccc(Br)c(Br)c1` [TCMDC-137372] the value was 14.5%; for `N#Cc1ccc(/C=C/C(=O)NCCCCCN2CCCN(C(=O)Nc3ccc(Cl)c(C(F)(F)F)c3)CC2)cc1` [TCMDC-136110], 28.79%; for `CCC(C)NC(=O)CN1CN(c2ccccc2)C2(CCN(C(=O)c3ccc(C(C)(C)C)cc3)CC2)C1=O` (centres unmarked) [TCMDC-125176], -75.94%. As to `COc1cccc(/C=C/C(=O)NC2CCC(CN3CCC(c4c[nH]c5ccccc45)CC3)CC2)c1` (centres unmarked) [TCMDC-139703], the “% Inhibition” value (% Inhibition) turned out to be 100.1%.

As to `CCN(CC)CCN(Cc1ccc(-c2ccc(C(F)(F)F)cc2)cc1)C(=O)Cn1c(SCc2ccc(F)c(F)c2F)nc(=O)c2c1CCC2` [TCMDC-141063], the “% Inhibition” value was 82.6%. On the same count and under the same terms, for `O=C(Nc1cccc(CN2CCCN(CCc3ccccc3)CC2)c1)c1cc2ccccc2s1` [TCMDC-141870] the value was 77.28%.
